Measured values taken from PubChem BioAssay.

Assay: E. coli growth modulation, two-sided OD650, primary screen, E. coli filamentation project, strain DRC41, 24 h (AID 1093);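 note: MC1000 strain lacking acrAB efflux and sulA so SOS filamentation is blocked; test concentration not given here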
Settings: OD650, 24 h, higher = more signal, called active from +8 up or from −8 down

z-score, inactive:
O=C1c2ccccc2[C@](Cc2ccccc2I)(C(=O)O)[C@H](c2ccc(CO)cc2)N1Cc1ccccc1C(F)(F)F -0.255
C=CCN1C(=O)[C@@]2(O[C@@H](CCO)[C@H]([Si](C)(C)c3ccc(OC)cc3)[C@H]2C)c2cc(NC(C)=O)ccc21 -0.203
O=C1O[C@@H](c2ccccc2)[C@@H](c2ccccc2)N2[C@@H](c3ccc(O)cc3)[C@]3(C(=O)Nc4ccccc43)[C@@H](C(=O)NC[C@H](O)c3ccccc3)[C@H]12 1.76
C=C(CCCC)C(=O)CC[C@@H](OC(=O)c1ccccc1-c1ccccc1C(=O)O)c1ccc(CO)o1 0.122
COCCOC(=O)N1C(=O)[C@@]2(c3cc(C#CCCO)ccc31)[C@H](c1ccc(O)cc1)N1[C@H](c3ccccc3)[C@H](c3ccccc3)OC(=O)[C@H]1[C@@H]2C(=O)N1CCCCCCC1 -0.16
O=C(NCC(O)CO)[C@]1(CCS(=O)(=O)c2ccccc2)N=C(c2ccc(OCCCO)cc2)O[C@@H]1c1ccccc1 (stereo not given in full) 0.169
CC(C)NC(=O)[C@@H]1c2ccccc2C(=O)N(C2CCCCC2)[C@H]1c1ccc(CO)cc1 0.0495
CCOC(=O)C=Cc1cccc(OC)c1O -0.0998
NC(=O)NCC#Cc1ccc2c(c1)[C@]1(C(=O)N2)[C@H](C(=O)NC[C@H](O)c2ccccc2)[C@H]2C(=O)O[C@H](c3ccccc3)[C@H](c3ccccc3)N2[C@@H]1c1ccccc1OCCO 2.02
CN1C(=O)C2C(C1=O)C1C=C(c3ccc(CO)cc3)C2C(C2CC2)N1Cc1cc2c(cc1Br)OCO2 (stereo not given) -0.911
O=C1OCCC/C=C\[C@H]2OC34C=CCN(Cn5nnc6ccccc65)C(=O)[C@H]3N(CCCO)C(=O)[C@@H]4C12 (stereo not given in full) 0.123
CC(C)N1C(=O)c2ccccc2[C@](C)(C(=O)NC2CC2)[C@@H]1c1ccc(CO)cc1 0.738
O=C1C2C=CC(C(O)CCc3ccccc3)N(Nc3ccccc3)C2C(=O)N1c1ccccc1 (stereo not given) -1.88
O=C1O[C@H](c2ccccc2)[C@H](c2ccccc2)N2[C@H]1[C@@H](C(=O)N1CCCCCCC1)[C@]1(C(=O)Nc3ccc(C#CC4=CCCCC4)cc31)[C@H]2c1ccc(O)cc1 1.26
CC(C)OC(=O)C1=CCC(c2cccc(Cl)c2)O1 (stereo not given) 1.09
C=CCN1C(=O)[C@@]2(O[C@@H](CCO)[C@H]([Si](C)(C)c3ccc(OC)cc3)[C@H]2C)c2cc(N3C(=O)COc4ccccc43)ccc21 0.375
C=CCC(OC(C)=O)[C@@H]1[C@@H](N(Cc2ccc(-c3ccccc3)cc2)C(=O)c2ccc(C)cc2)c2cc(OCCCO)ccc2N1C(=O)c1ccc2ccccc2n1 (stereo not given in full) 1.95
COCCOC(=O)N1C(=O)[C@@]2(c3cc(C#CC4=CCCCC4)ccc31)[C@H](c1ccc(OCCO)cc1)N1[C@H](c3ccccc3)[C@H](c3ccccc3)OC(=O)[C@H]1[C@@H]2C(=O)Nc1nc2ccccc2s1 1.9
O=[N+]([O-])c1ccc(C[n+]2ccc(CCCO)cc2)o1 -2.76
C=C(C)[C@@H]1CC=C(C(O)C2C=CC3C(=O)N(Cc4ccccc4)C(=O)C3N2n2cnnc2)CC1 (stereo not given in full) -0.0792
CCCNC(=O)[C@@]1(C)c2ccccc2C(=O)N(Cc2cc(F)cc(C(F)(F)F)c2)[C@H]1c1ccc(CO)cc1 0.423
CO[C@H]1O[C@H](CO)[C@@H](OC(=O)Nc2cccc(F)c2)[C@H](OC(=O)Nc2ccccc2-c2ccccc2)[C@@H]1OC(=O)Nc1ccccc1-c1ccccc1 0.675
CCOC(=O)N1C(c2ccc(OCCCO)cc2)=NC(C(=O)OC)N1C(=O)OCC (stereo not given) 1.2
COCCCNC(=O)[C@@]1(Cc2ccccc2I)c2ccccc2C(=O)N(Cc2ccccc2)[C@H]1c1ccc(CO)cc1 0.0006
COc1ccc(C#Cc2ccc3c(c2)[C@]2(C(=O)N3)[C@H](C(=O)N3CCN(c4ncccn4)CC3)[C@H]3C(=O)O[C@H](c4ccccc4)[C@H](c4ccccc4)N3[C@@H]2c2ccc(O)cc2)cc1 -0.459
CN(C)CCCC[C@@H]1NC(=O)[C@@H]2C[C@H](C(=O)NCc3ccc(F)cc3)[C@H](c3cccc(OCCO)c3)N2C1=O -0.0129
O=C1O[C@@H](c2ccccc2)[C@@H](c2ccccc2)N2[C@@H](c3ccc(O)cc3)[C@]3(C(=O)Nc4ccc(C#CCCO)cc43)[C@@H](C(=O)O)[C@H]12 0.7
CC(C)NC(=O)[C@@]1(c2ccc([N+](=O)[O-])cc2)CC(=O)N(C(C)C)[C@@H]1c1ccc(CO)cc1 1.26
C=CCC(OC(C)=O)[C@@H]1[C@@H](N(Cc2ccc(-c3cccc(C(F)(F)F)c3)o2)C(=O)Cc2ccc(OC)cc2)c2cc(OCCCO)ccc2N1C(=O)Cc1ccc(OC)cc1 (stereo not given in full) 1.48
C[n+]1ccc2ccc(O)cc2c1 -0.992
C=C(CCCC)/C(=C/C[C@H](OC(C)=O)c1ccc(CO)o1)c1cc(C(=O)OC)ccc1OC 1.05
COCCOC(=O)N1C(=O)[C@@]2(c3cc(C#Cc4ccc(OC)cc4)ccc31)[C@H](c1ccc(OCCO)cc1)N1[C@H](c3ccccc3)[C@H](c3ccccc3)OC(=O)[C@H]1[C@@H]2C(=O)N1CCc2cc(OC)c(OC)cc2C1 1.56
CC(C)C(O)C1C=CC2C(=O)N(C)C(=O)C2N1N1CCCCC1 (stereo not given) -1.46
CCN(CC)c1ccc(N2CC=CC34O[C@@H]5C=CCOC(=O)[C@@H]5[C@H]3C(=O)N(CCCCCO)[C@@H]4C2=O)cc1 (stereo not given in full) 1.29
Cc1cc(C)c(C(O)C2C=CC3C(=O)NC(=O)C3N2Nc2ccccn2)c(C)c1 (stereo not given) -1.16
